The supplement of paper PMC6089552
The campaign covered roughly 3,200 compounds. About 300 (9.4%) showed activity. Only a selection was taken, and actives are over-represented in it overall.

Tested on: A673/TR/shEF
Assay: cell viability (LOESS-normalised, relative to median of negative controls) (log2 ratio); higher = more viable cells (less compound effect), active = hit call of the paper (over 3 MAD below the median)
Settings: treatment time: 72 h
In short: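 A673/TR/shEF Ewing sarcoma cells were plated at 1,500 per well in 384-well plates and cultured with or without doxycycline, added 24 h before compounds, to induce EWS-FLI1 shRNA knockdown. Library compounds at two or more concentrations, alongside DMSO controls, were applied for three days. Cell viability was measured by CellTiter-Glo luminescence on an Envision reader. Readings were LOESS-corrected per plate, divided by the median of negative controls and log2-transformed, and hits were wells lying at least three median absolute deviations from the median of all screened wells.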

[1] = 0.25 µM, library screen: screen2, EWS-FLI1 expression: high (no doxycycline)
[2] = 0.25 µM, library screen: screen2, EWS-FLI1 expression: low (doxycycline-induced shRNA knockdown)
[3] = 2.5 µM, library screen: screen2, EWS-FLI1 expression: high (no doxycycline)
[4] = 2.5 µM, library screen: screen2, EWS-FLI1 expression: low (doxycycline-induced shRNA knockdown)
[5] = 0.25 µM, library screen: screen1, EWS-FLI1 expression: high (no doxycycline)
[6] = 0.25 µM, library screen: screen1, EWS-FLI1 expression: low (doxycycline-induced shRNA knockdown)
[7] = 2.5 µM, library screen: screen1, EWS-FLI1 expression: high (no doxycycline)
[8] = 2.5 µM, library screen: screen1, EWS-FLI1 expression: low (doxycycline-induced shRNA knockdown)

Measured: cell viability (log2)

C/C(=C\c1ccc(C(=O)O)cc1)c1ccc2c(c1)C(C)(C)CCC2(C)C
inactive: [1] 0.00709 | [2] 0.0496 | [3] 0.0275 | [4] 0.0889

O=C(O)c1ccc2c(c1)OCO2
inactive: [5] 0.146 | [6] 0.102 | [7] 0.137 | [8] 0.0963

NC1(C(=O)O)CCc2cc(C(=O)O)ccc21 (stereo unspecified)
inactive: [2] 0.0469 | [3] 0.0221 | [4] 0.107
active: [1] -0.364

C=C(C)Cn1c(COc2ccc(Cl)cc2Cl)n[nH]c1=S
inactive: [5] 0.0645 | [6] -0.015 | [7] 0.0851 | [8] -0.014

CC(C)CC(NP(=O)(O)O[C@@H]1O[C@@H](C)[C@H](O)[C@@H](O)[C@H]1O)C(=O)NC(Cc1c[nH]c2ccccc12)C(=O)O (stereo partly specified)
inactive: [1] 0.0833 | [2] 0.00183 | [3] 0.149 | [4] -0.00437

COc1cc(CN2CCN(Cc3ccccc3F)CC2)cc(OC)c1OC
inactive: [5] 0.0928 | [6] 0.0533 | [7] 0.0786 | [8] 0.127

OC[C@H]1N[C@H](CO)[C@@H](O)[C@@H]1O
inactive: [1] 0.176 | [2] 0.0684 | [3] 0.108 | [4] 0.0354

Cc1ccc(C(C)C)c(O)c1C(=O)O
inactive: [5] 0.112 | [6] 0.00973 | [7] 0.164 | [8] 0.0715

CC(C)C[C@@H]1NC(=O)[C@H](CCCN)NC(=O)[C@H](C(C)C)NC(=O)[C@@H]2CCCN2C(=O)[C@@H](Cc2ccccc2)NC(=O)[C@H](CC(C)C)NC(=O)[C@H](CCCN)NC(=O)[C@H](C(C)C)NC(=O)[C@@H]2CCCN2C(=O)[C@@H](Cc2ccccc2)NC1=O
inactive: [8] -0.0354
active: [5] -1.96 | [6] -0.176 | [7] -3.79

CC(C)[C@@H]1NC(=O)[C@H](CCCCN)NC(=O)[C@@H](Cc2c[nH]c3ccccc23)NC(=O)[C@H](Cc2ccc(O)cc2)NC(=O)[C@H](C)N(C)C(=O)[C@H](Cc2ccccc2)NC1=O
inactive: [1] 0.191 | [2] 0.085 | [3] 0.149 | [4] 0.111

CCC(C)C(N)C1=NC(C(=O)N[C@@H](CC(C)C)C(=O)N[C@H](CCC(=O)O)C(=O)N[C@H](C(=O)N[C@H]2CCCCNC(=O)[C@H](CC(N)=O)NC(=O)[C@@H](CC(=O)O)NC(=O)[C@H](Cc3cnc[nH]3)NC(=O)[C@@H](Cc3ccccc3)NC(=O)[C@H]([C@@H](C)CC)NC(=O)[C@@H](CCCN)NC2=O)[C@@H](C)CC)CS1 (stereo partly specified)
inactive: [5] 0.0992 | [6] -0.0505 | [7] 0.131 | [8] 0.0875

CC(C)C[C@@H]1NC(=O)[C@H](CCCN)NC(=O)[C@H](C(C)C)NC(=O)[C@H](Cc2ccc(O)cc2)N[C@@H](CCC(=O)O)C(=O)N[C@@H](CC(N)=O)C(=O)[C@@H](Cc2ccccc2)NC(=O)[C@H](Cc2ccccc2)NC(=O)[C@@H]2CCCN2C(=O)[C@@H](Cc2ccccc2)NC1=O
active: [5] -0.767 | [7] -2.84 | [8] -2.45
inactive: [6] -0.0111

CC1=CCCC(=O)C2CC(C)(C)C2CC1 (stereo unspecified)
inactive: [5] 0.0664 | [6] 0.0572 | [7] 0.102 | [8] 0.0635

CC(=O)O[C@H]1C[C@@]2(C)[C@H](c3ccoc3)OC(=O)[C@H]3O[C@]32[C@@]2(C)C1[C@]1(C)C(C[C@H]2OC(C)=O)C(C)(C)[C@H](OC(C)=O)C[C@@H]1OC(C)=O (stereo partly specified)
inactive: [5] -0.00983 | [6] 0.0592 | [7] 0.0456 | [8] 0.0721

CC(C)(C)[C@]1(O)CCN2CC3c4ccccc4CCc4cccc(c43)[C@@H]2C1 (stereo partly specified)
inactive: [1] 0.166 | [2] 0.165 | [3] 0.11 | [4] 0.076

CC12CCC3c4ccc(OCc5ccccc5)cc4CCC3C1C[C@@H](O)[C@@H]2O (stereo partly specified)
inactive: [5] 0.0858 | [6] 0.0634 | [7] 0.147 | [8] 0.17

COc1cc(NC(C)CCCN)c2ncccc2c1 (stereo unspecified)
active: 25 µM, library screen: screen2, EWS-FLI1 expression: high (no doxycycline) -0.632
inactive: 0.025 µM, library screen: screen2, EWS-FLI1 expression: high (no doxycycline) 0.0561 | 0.025 µM, library screen: screen2, EWS-FLI1 expression: low (doxycycline-induced shRNA knockdown) -0.00137 | [5] 0.054 | [6] 0.199 | [1] 0.0891 | [2] 0.0483 | [7] 0.127 | [8] 0.305 | [3] 0.104 | [4] -0.00544 | 25 µM, library screen: screen2, EWS-FLI1 expression: low (doxycycline-induced shRNA knockdown) -0.0311

CCCCC1=NC2(CCCC2)C(=O)N1Cc1ccc(-c2ccccc2-c2nn[nH]n2)cc1
inactive: 0.103 µM, library screen: screen3, EWS-FLI1 expression: high (no doxycycline) 0.107 | 0.103 µM, library screen: screen3, EWS-FLI1 expression: low (doxycycline-induced shRNA knockdown) 0.0606 | [5] 0.058 | [6] 0.0291 | 0.308 µM, library screen: screen3, EWS-FLI1 expression: high (no doxycycline) -0.0112 | 0.308 µM, library screen: screen3, EWS-FLI1 expression: low (doxycycline-induced shRNA knockdown) 0.0296 | 0.926 µM, library screen: screen3, EWS-FLI1 expression: high (no doxycycline) 0.00566 | 0.926 µM, library screen: screen3, EWS-FLI1 expression: low (doxycycline-induced shRNA knockdown) 0.0237 | [7] 0.0857 | [8] 0.072 | 2.8 µM, library screen: screen3, EWS-FLI1 expression: high (no doxycycline) 0.0909 | 2.8 µM, library screen: screen3, EWS-FLI1 expression: low (doxycycline-induced shRNA knockdown) 0.0243 | 8.3 µM, library screen: screen3, EWS-FLI1 expression: high (no doxycycline) 0.0907 | 8.3 µM, library screen: screen3, EWS-FLI1 expression: low (doxycycline-induced shRNA knockdown) 0.057 | 25 µM, library screen: screen3, EWS-FLI1 expression: high (no doxycycline) 0.0719 | 25 µM, library screen: screen3, EWS-FLI1 expression: low (doxycycline-induced shRNA knockdown) 0.134

CC(C)[C@@H]1CC[C@@H](C)CC1=O
inactive: [5] 0.057 | [6] 0.0478 | [7] 0.148 | [8] 0.0792
